# The list is not random: actives were taken first. Their share in the collection is about 6%.
# D3 antag: antagonists of human D3 dopamine receptor. P35462. D3R cells, DiscoveRx beta-arrestin luminescence, antagonist mode; active compounds read low. max response, negative = inhibition, %. actives 2.5% (n = 360,000). AID 652054; in the data active = max response below about -50%; inconclusive = no clear call, values can overlap the other calls; note: % is set by controls: 0 for no effect and ±100 for the full control effect
#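 Cells expressing the human receptor were seeded at 1500 cells/well, incubated overnight at 37 degrees C in 5% CO2, then exposed to library compounds with dopamine controls for 90 minutes at 37 degrees C before luminescent detection.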
# D1 antagonist: antagonists of human D1 dopamine receptor | HEK293 TREx D1 cells, calcium flux, dopamine EC80; active compounds read low | activity change, negative = inhibition, % at 10 µM | P21728 | actives 3.2% (n = 360,000); in the data active = activity change below about -30%; note: % is set by controls: 0 for no effect and ±100 for the full control effect
# Target sequence (P21728 whole entry, looked up): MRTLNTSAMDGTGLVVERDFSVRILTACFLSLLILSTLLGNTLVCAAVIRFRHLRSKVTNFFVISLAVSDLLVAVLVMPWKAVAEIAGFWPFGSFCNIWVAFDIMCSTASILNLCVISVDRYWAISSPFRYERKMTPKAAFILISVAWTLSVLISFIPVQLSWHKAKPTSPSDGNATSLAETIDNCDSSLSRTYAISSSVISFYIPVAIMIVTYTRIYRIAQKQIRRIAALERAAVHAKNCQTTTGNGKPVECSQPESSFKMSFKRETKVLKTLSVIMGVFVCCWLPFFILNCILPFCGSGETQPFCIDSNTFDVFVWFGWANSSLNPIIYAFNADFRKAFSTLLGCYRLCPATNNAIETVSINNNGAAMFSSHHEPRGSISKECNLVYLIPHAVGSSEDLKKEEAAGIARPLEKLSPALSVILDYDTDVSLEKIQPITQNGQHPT
#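 Antagonism measured as reduced calcium response to an EC80 dopamine addition following 180 s compound pre-read; cells were inducible HEK293 Trex D1 plated overnight at 30 C, read kinetically at 1 cycle/sec.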
# D1 PAM: enhances dopamine response at the human D1 receptor; P21728; HEK293 TREx D1 cells, calcium flux, dopamine EC20 potentiation; potentiation, % at 10 µM; actives 0.036% (n = 360,000); in the data active = potentiation above about 30%; note: 0% is about no effect
# D1 agonist: activates the human D1 dopamine receptor; P21728; HEK293 T-REx D1 cells, calcium flux, agonist mode; activation, % at 2 µM; actives 1% (n = 360,000); AID 504660; in the data active = activation above about 30%; note: 0% is about no effect
#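 Inducible HEK293 T-REx D1 cells, force-coupled to calcium signalling, were plated at 4000 cells/well with tetracycline and held overnight at 30 C. After no-wash calcium dye loading, compound-evoked calcium rise over 180 s flagged agonists.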
# DRD3 agonist: agonists of human D3 dopamine receptor; max activation, %; P35462; D3R DiscoveRx beta-arrestin cells, luminescence, 90 min; actives 0.58% (n = 410,000); in the data active = max activation above about 30%; note: 0% is about no effect
#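 Agonist-mode cell screen: cells plated at 1500/well and incubated overnight at 37 °C, then exposed to library compounds for 90 min at 37 °C. Detection reagent was added for 30–60 min at room temperature, and luminescence was read.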
# * hit, by the source's call; ? = inconclusive; · = no result shown; ! = repeats disagree.
SMILES,D3 antag,D1 antagonist,D1 PAM,D1 agonist,DRD3 agonist
O=C(NCc1ccccc1Br)c1ccc2c(c1)nc1n2CCOC1,·,-1,-1,0,9
CCOc1ccc(OCC)c(NC(=O)c2ccc(-c3ccccc3)s2)c1,·,-85*,-5,4,14
CCOC(=O)CCc1cc(F)c(S(=O)(=O)N2CCN(S(=O)(=O)c3ccc4c(c3)OCCO4)CC2)cc1F,·,13,-3,3,·
Cc1ccc(S(=O)(=O)NC(=O)C2CCCCC2)cc1,-12,-36*,5,3,0
COc1ccccc1C(NC(=O)C1CCN(CCc2ccc(Br)cc2)CC1)c1ccccn1 (configuration not stated),?,·,·,·,-14
Cc1onc(-c2ccccc2)c1C(=O)N1CCCCCC1,5,14,7,2,2
CC(C)C1COC(c2cccn2Cc2ccccc2Cl)=N1 (configuration not stated),-20,-38*,2,0,-9
CCN(CC(O)c1cccc(O)c1)C(=O)C12CC3CC(CC(C3)C1)C2 (configuration not stated),-78*,2,0,0,-1
O=C(CN1CCC(n2nnc3cc(F)ccc32)CC1)NCCc1ccccc1,-27,-13,-7,-1,-27
O=C(CN1CCN(c2ccccn2)CC1)Nc1ccc(Oc2ccccc2)cc1,12,·,·,·,25
O=C(CCCNC(=O)c1ccc(Cl)cc1)Nc1ccccc1F,11,-4,-2,0,-1
Cc1nc2ccc(N)cc2c(=O)n1Cc1ccc(Cl)cc1,2,0,-5,2,2
CCCCNCCCOc1ccc(C)cc1Br,-67*,-9,-5,21,0
CCOc1ccccc1C(=O)NC1CCN(CC(=O)Nc2cc(OC)ccc2OC)CC1,7,-31*,-11,0,-7
CCCNC(=S)N1CCC(C(=O)c2ccc3c(c2)OCCO3)CC1,12,-34*,-9,15,6
COCCNC(=O)CSCc1c(F)cccc1Cl,-10,-44*,-7,2,0
N#CC1=C(N)SC(N)=C(C#N)C1CCC1CCCCC1,·,-27,-8,43*,·
COc1ccc(-c2cc(C(C)=O)c(C)n2CCC(=O)Nc2ccc(C(F)(F)F)cc2)cc1,·,15,-6,7,2
Cn1c(=O)c2c(nc(NCc3ccc4c(c3)OCO4)n2Cc2ccccc2Cl)n(C)c1=O,5,-81*,0,1,8
COc1ccc(NC(=O)Cn2c(SCc3ccc(F)cc3)nc3cccnc32)c(OC)c1,·,-21,-2,12,18
CC(C)CC(N)c1csc(NC(=O)Nc2ccccc2C(C)(C)C)n1 (configuration not stated),0,·,·,·,-6
O=S(=O)(c1cnc(Cl)c(Cl)c1)N1CCc2ccccc21,-15,-12,-2,5,-17
O=C1c2ccccc2S(=O)(=O)N1CC1CC(c2ccc(Cl)cc2)=NO1 (configuration not stated),4,-34*,-3,7,-2
CCc1cccc(C)c1NC(=O)C1CC(=O)N(C2CCCC2)C1 (configuration not stated),-29,-46*,0,2,0
CC(=O)NC(c1ccco1)c1cc(Cl)c2ccc(N(C)C)nc2c1O (configuration not stated),·,-4,9,26,·
SMILES,D3 antag,D1 antagonist,D1 PAM,D1 agonist,DRD3 agonist
CCNS(=O)(=O)c1ccc(NC(=O)Cn2nc(C(F)(F)F)cc2C)cc1,-13,-39*,-2,7,-2
Fc1ccc(-c2cc(-c3nc(-c4ccccc4)no3)[nH]n2)cc1,·,-4,-4,2,1
CN(C)/N=C/C=C1\CCC/C(=C\c2ccc(F)c(F)c2)C1=O,-5,·,-4,0,-2
CN(C)c1ccc(/C=C2\SC(=S)N(Nc3ncc(C(F)(F)F)cc3Cl)C2=O)cc1,-28,-63*,-13,168*,-27
O=C1Nc2ccccc2N(O)N1c1ccc(S(=O)(=O)Nc2ccccn2)cc1,-14,-50*,-2,0,-4
Cc1ccc(NC(=O)c2cnc(SCC(=O)N3CCCc4ccccc43)n(C)c2=O)cc1C,·,·,2,-1,4
CCOc1ccc(OC(=O)NC(c2ccccc2)C(Cl)(Cl)Cl)cc1 (configuration not stated),-6,1,-5,2,1
O=c1c(Cl)c2oc3ccccc3nc-2c2ccccc12,22,49,0,75*,11
CC(C)(c1ccccc1)c1ccc(OCCn2cnc3ccccc3c2=O)cc1,18,5,6,33*,8
CCN1CCN(c2ncc3c(n2)CCN(Cc2ccc(C)s2)C3)CC1,·,-32*,-1,0,-12
O=C(CN1CCN(c2ccccc2O)CC1)Nc1ccccc1C(=O)NCCc1ccccc1,38,-41*,5,0,7
COc1ccccc1NC(=O)COC(=O)/C=C/c1ccccc1[N+](=O)[O-],16,-10,-5,-1,-9
CCC(Cc1ccccc1)NC(=O)c1ccc2nc(N3CCC(C)CC3)sc2c1 (configuration not stated),·,0,-3,-1,2
O=c1oc2ccccc2c(NC2CCCCC2)c1NS(=O)(=O)c1ccc(F)cc1,17,3,0,4,-2
CCOc1ccccc1N(C)S(=O)(=O)c1ccc2c(c1)CC(C)N2C(=O)C1CC1 (configuration not stated),31,-32*,-8,20,-8
CC(C)(C)n1ncc2c(=O)n(CC(=O)NCc3ccccc3)cnc21,-22,-3,-3,0,-6
Cc1nc2c3ccccc3nc(NNC(=O)CCC(=O)N3CCCC(C)C3)n2n1 (configuration not stated),-30,-33*,-5,0,-6
COc1ccc(C(C[N+](=O)[O-])c2c(C)cc3ccccn23)cc1 (configuration not stated),-21,6,-6,1,-2
CC(NS(=O)(=O)c1ccc(Cl)cc1)C(=O)OCC(=O)Nc1ccc(N(C)C)cc1 (configuration not stated),-13,-45*,-1,1,-2
Nc1nc(N2CCN(C/C=C/c3ccccc3)CC2)nc2ccccc12,-64*,-50*,-19,40*,-15
CCCCN(CC)Cc1c(O)ccc2c(-c3ccccc3)cc(=O)oc12,1,-27,-10,-1,-2
OC(COc1ccc(Cl)cc1)CN1CCN(c2ccccn2)CC1 (configuration not stated),-8,·,·,·,12
Cc1ccc(C)c(NC(=O)C(CC(C)C)N2Cc3ccccc3C2=O)c1 (configuration not stated),·,-2,1,11,-17

# Screening data: PubChem BioAssay, National Center for Advancing Translational Sciences (NCATS)
